Reference: PubChem BioAssay (Tox21)
“And” between values parts separate entries of the source, which are not always exact repeats. Identical values can stand only once. Results filed as inconclusive are left out. The source holds several records for some structures; these can differ, active in one and inactive in another. The source made the active and inactive calls. Unless noted, calls come from the whole dose curve; as a rule, active = well fitted curve in the direction sought with a large enough effect in the repeat runs; inconclusive = weak or mixed curves; inactive = no such curve, though single readings can be large; an effect the other way counts as inactive or inconclusive.

Legend:
[1] = molecular target: Retinoic acid receptor RXR-alpha (Homo sapiens) (UniProt P19793); assay: qHTS assay to identify small molecule agonists of the RXR signaling pathway (AID 1159527; calls by dose curve; note: nearly all actives have a fitted effect of over 35% in size; note: potency is the fitted concentration of half-maximal effect)
Retinoic acid receptor RXR-alpha (Homo sapiens), sequence (P19793 whole entry, looked up): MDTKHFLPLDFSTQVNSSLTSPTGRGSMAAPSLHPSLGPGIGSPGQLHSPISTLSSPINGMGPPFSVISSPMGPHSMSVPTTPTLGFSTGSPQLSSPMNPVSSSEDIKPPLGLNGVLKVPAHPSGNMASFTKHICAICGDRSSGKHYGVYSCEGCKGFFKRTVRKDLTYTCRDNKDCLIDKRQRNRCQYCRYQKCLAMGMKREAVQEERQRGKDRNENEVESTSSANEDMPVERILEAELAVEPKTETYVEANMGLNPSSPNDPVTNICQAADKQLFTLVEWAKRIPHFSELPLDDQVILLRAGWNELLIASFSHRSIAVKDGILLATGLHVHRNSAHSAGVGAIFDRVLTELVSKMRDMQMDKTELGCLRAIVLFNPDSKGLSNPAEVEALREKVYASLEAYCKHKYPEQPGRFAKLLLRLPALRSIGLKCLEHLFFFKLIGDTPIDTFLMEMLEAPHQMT
Summary of the method: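 Compounds in DMSO were added to RXR-alpha-UAS-bla HEK 293T cells kept in 2% charcoal-stripped serum, and incubated 16 hr at 37 C with 5% CO2. Reporter signal came from a 2 hr B/G FRET substrate step.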

[2] = qHTS assay to identify small molecule agonists of the RXR signaling pathway - cell viability counter screen (AID 1159529);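 note: HEK 293T cells carrying an RXR-alpha UAS beta-lactamase reporter; series mostly up to about 77 µM; nearly all actives have a fitted effect of over 50% in size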
Summary of the method: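 Counter screen: CellTiter-Glo luminescence. Cells: RXR-alpha-UAS-bla HEK 293T. Medium: 2% charcoal-stripped FBS. Treatment: 16 h, 37 C. Reagent incubation: 30 min, RT.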

[3] = qHTS assay to identify small molecule antagonists of the retinoid acid receptor (RAR) signaling pathway - cell viability counter screen (AID 1159551); note: nearly all actives have a fitted effect of over 35% in size
Summary of the method: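 In this counter screen, the RARE-luciferase line C3RL4 was exposed for 6 h at 37 C and 5% CO2 to compounds with retinol at 1 uM final. Cellular ATP, read by luminescence, served as the viability measure.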

[4] = qHTS assay to identify small molecule agonists of the retinoic acid receptor (RAR) signaling pathway (AID 1159553); note: potency is the fitted concentration of half-maximal effect
Summary of the method: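 In this cell-based screen, 1,000 C3RL4 cells per well were cultured overnight, dosed with test chemicals in DMSO for 6 hr, and assessed for RARE luciferase luminescence.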

[5] = qHTS assay to identify small molecule antagonists of the estrogen related receptor (ERR) signaling pathway from Tox21 library - cell viability counter screen (AID 1224834); note: nearly all actives have a fitted effect of over 30% in size
Summary of the method: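 Counter screen run in ERR cells (2,000 cells/well): cells pre-incubated 6 h, then treated with compounds for 17.5 h at 37 C. Fluorescence was read 30 min after CellTiter-Fluor addition.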

[6] = qHTS assay to identify small molecule agonists of the constitutive androstane receptor (CAR) signaling pathway - cell viability counter screen (AID 1224836); note: series mostly up to about 92 µM; nearly all actives have a fitted effect of over 45% in size
Summary of the method: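 Double-stable HepG2 hepatoma cells (hCAR plus CYP2B6-2.2kb) are treated for 23 h at 37 C with test compounds in 15-point concentration series. PK11195 at 0.75 uM final is co-added. Cell viability is quantified by CellTiter-Fluor.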

[7] = qHTS assay to identify small molecule antagonists of the constitutive androstane receptor (CAR) signaling pathway - cell viability counter screen (AID 1224837); note: series mostly up to about 92 µM; nearly all actives have a fitted effect of over 45% in size
Summary of the method: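 CITCO at 50 nM final was added alongside compounds (15 concentrations) to double-stable hCAR/CYP2B6-2.2kb HepG2 cells. Following 23 hr at 37 C, cell viability was quantified by CellTiter-Fluor fluorescence intensity.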

[8] = molecular target: Nuclear receptor subfamily 1 group I member 3 (Homo sapiens) (UniProt Q14994); assay: qHTS assay to identify small molecule antagonists of the constitutive androstane receptor (CAR) signaling pathway (AID 1224838); note: nearly all actives have a fitted effect of over 40% in size
Nuclear receptor subfamily 1 group I member 3 (Homo sapiens), sequence (Q14994 whole entry, looked up): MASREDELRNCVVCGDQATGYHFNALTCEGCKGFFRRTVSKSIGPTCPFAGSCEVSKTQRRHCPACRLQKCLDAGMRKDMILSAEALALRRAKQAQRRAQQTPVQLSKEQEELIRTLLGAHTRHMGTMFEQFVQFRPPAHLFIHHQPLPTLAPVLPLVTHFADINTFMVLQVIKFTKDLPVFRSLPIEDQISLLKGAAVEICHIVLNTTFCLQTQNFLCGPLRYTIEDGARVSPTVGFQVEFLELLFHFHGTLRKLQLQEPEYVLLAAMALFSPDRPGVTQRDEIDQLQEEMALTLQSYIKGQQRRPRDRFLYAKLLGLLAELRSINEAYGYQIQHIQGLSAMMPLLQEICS
Summary of the method: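 Inhibition of CITCO-driven (50 nM final) CYP2B6 reporter expression is measured in HepG2 cells stably carrying hCAR. Fifteen compound concentrations are applied for 24 h at 37 C, followed by luciferase luminescence.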

[9] = qHTS assay to identify small molecule antagonists of the estrogen related receptor signaling pathway with the pleiotropic PPARgamma coactivator (PGC) from Tox21 10K library - cell viability counter screen (AID 1224840; active = well fitted cell-killing curve with a large enough effect in the repeat runs, not every such curve was filed as active; note: nearly all actives have a fitted effect of over 40% in size)
Summary of the method: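 Readout: fluorescence intensity from CellTiter-Fluor after 30 min at 37 C/5% CO2. Preceded by 17.5 h treatment of PGC/ERR cells with DMSO-dissolved compounds, added 6 h post-seeding.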

[10] = qHTS assay to identify small molecule antagonists of the estrogen related receptor signaling pathway with the pleiotropic PPARgamma coactivator (PGC) from Tox21 10K library (AID 1224841; call rule not given here; note: series mostly up to about 92 µM; actives are mostly falling curves and most rising ones were filed inactive; nearly all actives have a fitted effect of over 50% in size)
Summary of the method: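 One-Glo luminescence, measured after half an hour at room temperature, quantified reporter output of PGC/ERR cells. These had been plated at 2,000 per well, incubated 6 h, dosed with compounds in DMSO, then kept 18 h at 37 C.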

[11] = qHTS assay to identify small molecule agonists of the estrogen related receptor signaling pathway with the pleiotropic PPARgamma coactivator (PGC) from Tox21 10K library (AID 1224842); note: nearly all actives have a fitted effect of over 15% in size
Summary of the method: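 Luminescence from One-Glo (30 min, room temperature) measured after PGC/ERR cells had 18 h at 37 C with pinned compound (23 nL in DMSO). Cells had been seeded at 2,000 per well and pre-incubated 6 h.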

[12] = molecular target: Luciferin 4-monooxygenase (Photinus pyralis) (UniProt P08659); assay: qHTS assay to identify small molecule inhibitors of firefly luciferase (AID 1224835); note: nearly all actives have a fitted effect of over 25% in size; note: potency is the fitted concentration of half-maximal effect
Luciferin 4-monooxygenase (Photinus pyralis), sequence (P08659 whole entry, looked up): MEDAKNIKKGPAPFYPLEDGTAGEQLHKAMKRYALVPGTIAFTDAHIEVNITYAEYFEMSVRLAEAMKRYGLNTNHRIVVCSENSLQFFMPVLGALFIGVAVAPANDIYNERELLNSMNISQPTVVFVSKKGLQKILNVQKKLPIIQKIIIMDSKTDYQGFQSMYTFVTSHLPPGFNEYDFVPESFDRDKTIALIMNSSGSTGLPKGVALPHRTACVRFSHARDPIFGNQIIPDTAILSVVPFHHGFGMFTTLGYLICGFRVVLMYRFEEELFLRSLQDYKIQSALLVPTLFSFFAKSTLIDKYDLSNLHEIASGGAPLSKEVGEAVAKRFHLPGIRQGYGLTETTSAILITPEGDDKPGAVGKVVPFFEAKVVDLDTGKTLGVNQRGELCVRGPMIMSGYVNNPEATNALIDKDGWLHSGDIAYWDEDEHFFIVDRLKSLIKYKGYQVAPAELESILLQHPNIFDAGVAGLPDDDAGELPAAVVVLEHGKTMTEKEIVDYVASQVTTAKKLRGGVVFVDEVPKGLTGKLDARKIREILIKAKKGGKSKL
Summary of the method: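 Inhibition of purified Photinus luciferase is measured by luminescence. Substrate levels (D-luciferin, ATP) sit at their KM values. Each compound is tested in a concentration series.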

[13] = molecular target: Nuclear receptor subfamily 1 group I member 3 (Homo sapiens) (UniProt Q14994); assay: qHTS assay to identify small molecule agonists of the constitutive androstane receptor (CAR) signaling pathway (AID 1224839); note: series mostly up to about 92 µM; nearly all actives have a fitted effect of over 15% in size
Summary of the method: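 Readout: firefly luciferase luminescence via ONE-Glo. System: HepG2 double-stable for hCAR and CYP2B6-2.2kb. Conditions: 15-point compound titration, PK11195 at 0.75 uM final, 24 h incubation.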

[14] = qHTS assay to identify small molecule antagonists of the estrogen related receptor (ERR) signaling pathway - cell viability counter screen (AID 1224818); note: series mostly up to about 46 µM
Summary of the method: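 Viability of ERR cells, CellTiter-Fluor fluorescence; 17.5 h compound exposure at 37 C, DMSO vehicle; 30 min reagent incubation at 37 C/5% CO2.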

[15] = qHTS assay to identify small molecule antagonists of the estrogen related receptor (ERR) signaling pathway (AID 1224819;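 note: luminescence from an ERR-driven luciferase reporter measured with One-Glo reagent; series mostly up to about 46 µM; nearly all actives have a fitted effect of over 50% in size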)
Summary of the method: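 Seed ERR cells 2,000/well; rest 6 h at 37 C/5% CO2; pin compounds in DMSO; incubate 18 h at 37 C; add One-Glo; wait 30 min at room temperature; measure luminescence.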

[16] = qHTS assay to identify small molecule agonists of the estrogen related receptor (ERR) signaling pathway (AID 1224820)
Summary of the method: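 Luminescence readout (One-Glo, 30 min RT) from NTP-supplied ERR cell line exposed to compounds for 18 h at 37 C. Cells seeded 2,000 per well and pre-incubated 6 h before pin-tool compound transfer.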

[17] = system: estrogen-related receptor alpha (ERRalpha) with PGC-1alpha coactivator, human; assay: qHTS assay to identify small molecule antagonists of the estrogen related receptor signaling pathway with the pleiotropic PPARgamma coactivator (PGC) (AID 1224821; calls by dose curve;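 note: series mostly up to about 46 µM; lower luminescence signal means antagonism of PGC/ERR signalling; nearly all actives have a fitted effect of over 50% in size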)
Summary of the method: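 PGC/ERR reporter cells; 6 h pre-incubation 37 C/5% CO2; pin-tool compound in DMSO, 18 h 37 C; One-Glo added, 30 min RT; luminescence read. qHTS antagonist mode.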

[18] = qHTS assay to identify small molecule antagonists of the estrogen related receptor signaling pathway with the pleiotropic PPARgamma coactivator (PGC) cell viability counter screen (AID 1224822; note: series mostly up to about 46 µM)
Summary of the method: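 17.5 h compound treatment of PGC/ERR cells at 37 C; readout CellTiter-Fluor fluorescence; run alongside the PGC/ERR antagonist screen to flag cytotoxic compounds.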

[19] = qHTS assay to identify small molecule agonists of the estrogen related receptor signaling pathway with the pleiotropic PPARgamma coactivator (PGC) (AID 1224823)
Summary of the method: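 Luminescence readout (One-Glo, 30 min RT) from PGC/ERR cell line treated 18 h at 37 C with pin-tool-delivered DMSO compound solutions; cells plated 6 h before dosing. Quantitative HTS format.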

Measured: Potency

CC(=O)OCc1ccco1
not listed: [12] | [13] | [14] | [15] | [16] | [17] | [18] | [19]
inactive: all other assays above

CCNc1ccccc1
inactive: [1] | [2] | [3] | [4] | [5] | [6] | [7] | [8] | [13] | [9]
28.8 µM (active) and inactive: [12]

NC(=S)NNC(N)=S
inactive: [1] | [2] | [3] | [4] | [5] | [12] | [6] | [7] | [9]

c1ccc(Oc2ccccc2)cc1
not listed: [10] | [11] | [14] | [15] | [16] | [17] | [18] | [19]
inactive: all other assays above

CCCCOC(=O)c1ccc(N)cc1
inactive: [1] | [2] | [3] | [5] | [6] | [7] | [8] | [9]
active: [4] 26.9 µM and 21.1 µM
inactive and 34.7 µM (active): [12]

CC(=O)Oc1ccc(C)cc1
inactive: [1] | [2] | [3] | [4] | [5] | [6] | [7] | [9]

COc1ccc(CCC(C)=O)cc1
inactive: [1] | [2] | [3] | [4] | [5] | [6] | [7] | [9]

O=C1CCCC1
inactive: [1] | [2] | [3] | [4] | [5] | [6] | [7] | [9] | [10] | [11]

CC(C)(C#N)c1cc(Cn2cncn2)cc(C(C)(C)C#N)c1
inactive: [1] | [2] | [3] | [5] | [6] | [7] | [8] | [9] | [10] | [11]

C=CC[N+](C)(C)CC=C
inactive: [1] | [2] | [3] | [4] | [5] | [6] | [7] | [9]

C=CCc1ccc(OC)c(OC)c1
inactive and 7.76 µM (active): [1]
inactive: [2] | [3] | [5] | [6] | [7] | [9]

CC(C)(Oc1ccc(CCNC(=O)c2ccc(Cl)cc2)cc1)C(=O)O
not listed: [4] | [12]
inactive: all other assays above

C=C(C)C(=O)OCC(C)C
inactive: [1] | [2] | [3] | [4] | [5] | [6] | [7] | [9]

COc1cc(OC)c(C(=O)CCCN2CCCC2)c(OC)c1
inactive: [1] | [2] | [3] | [5] | [12] | [6] | [7] | [8] | [9]

CC(C)OP(=O)(CP(=O)(OC(C)C)OC(C)C)OC(C)C
inactive: [1] | [2] | [3] | [5] | [6] | [7] | [8] | [9]

CCc1ccccc1CC
inactive: [1] | [2] | [3] | [5] | [6] | [7] | [9] | [10] | [11]

CCO[Si](CCC#N)(OCC)OCC
inactive: [1] | [2] | [3] | [5] | [6] | [7] | [9]

CCCCCCCCCCCC(=O)OC
inactive: [1] | [2] | [3] | [5] | [12] | [6] | [7] | [8] | [13] | [9]

COc1ccccc1OCC(O)CO (stereo not drawn)
inactive: [1] | [2] | [3] | [5] | [12] | [6] | [7] | [9]

O=C(O)/C=C/C(=O)O
inactive: [1] | [2] | [3] | [6] | [7] | [8]

CCOC(=O)c1ccc(N)cc1
inactive: [1] | [2] | [3] | [6] | [7] | [8] | [13] | [9]

CCO[Si](CCCN)(OCC)OCC
19.5 µM (active) and inactive: [1]
not listed: [4] | [14] | [15] | [16] | [17] | [18] | [19]
inactive: all other assays above

C=CCCCCCCCCC(=O)O
active: [1] 43.6 µM
inactive: [2] | [3] | [5] | [12] | [6] | [7] | [9]

O=[N+]([O-])c1ccc2nc[nH]c2c1
inactive: [1] | [2] | [3] | [5] | [12] | [6] | [7] | [8] | [13] | [9]

CN1C(=O)CC[C@H]1c1cccnc1
not listed: [4] | [10] | [11] | [13] | [15] | [16] | [17] | [19]
inactive: all other assays above

CC(=O)c1ccc(O)cc1
inactive: [1] | [2] | [3] | [5] | [12] | [6] | [7] | [8] | [13] | [9]

c1ccc2c(c1)Cc1ccccc1-2
inactive: [1] | [2] | [3] | [4] | [5] | [6] | [7] | [9]

C[C@]12CC[C@@H]3c4ccc(O)cc4CC[C@H]3[C@@H]1C[C@@H](O)[C@@H]2O
inactive: [1] | [2] | [3] | [4] | [5] | [6] | [7] | [9]

CN/C(=C\[N+](=O)[O-])NCCSCc1csc(CN(C)C)n1
inactive: [1] | [2] | [3] | [5] | [6] | [7] | [8] | [9]
